Source: PubChem BioAssay
CtBP-E1A inh = CtBP/E1A binding inhibition | AID 651724 | AlphaScreen GST-E1A/His-CtBP binding, 1536-well; stronger effect = lower value | hit rate 0.49% among 340,000 | activity change, % (test concentration not listed); in the data active = activity change below about -65%; inconclusive = mostly about -30% to -63%
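Steps: dispense buffer (Tris pH 8.0, NaCl 300 mM, TCEP 1 mM, BSA, Tween 20); add 5X protein mix (GST-E1A, His-CtBP, 125 nM each); pin 23 nL compound; 2 h at 37 °C, dark; add 5X beads (50 ug/mL); 1 h; read.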
BAZ2B block = BAZ2B (human) inhibition. Q9UIF8. AlphaScreen BAZ2B-H3K14Ac peptide displacement. Potency, µM (series often up to 114 µM), usual class: inhibitors. hit rate 4.4% among 360,000. AID 504333; note: nearly all actives have a fitted effect of over 60% in size
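In this displacement format the biotinylated H3(5-23) peptide acetylated at Lys14 serves as ligand at 50 nM, with BAZ2B at 50 nM in PBS pH 7.4 containing 0.01% Tween-20. Donor and acceptor beads are 10 ug/mL final.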
G9a inh = G9a (human) methyltransferase inhibition. G9a H3K9 monomethylation, AlphaScreen, 2 h. Potency, µM (top dose mostly 102 µM), usual class: inhibitors. hit rate 8.8% among 350,000; note: nearly all actives have a fitted effect of over 75% in size
Target sequence (Q96KQ7 913-1193 limits assumed): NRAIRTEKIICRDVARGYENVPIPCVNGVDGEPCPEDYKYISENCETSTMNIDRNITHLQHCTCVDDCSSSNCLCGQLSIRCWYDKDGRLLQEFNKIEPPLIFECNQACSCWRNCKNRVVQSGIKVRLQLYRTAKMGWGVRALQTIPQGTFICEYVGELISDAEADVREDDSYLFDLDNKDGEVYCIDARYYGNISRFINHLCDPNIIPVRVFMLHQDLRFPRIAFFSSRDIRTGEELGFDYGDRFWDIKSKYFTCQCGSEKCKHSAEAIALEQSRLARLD
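Compounds were preincubated with 20 nM G9a for 15 min, after which biotinylated H3K9 peptide (500 nM) and SAM (20 uM) started a 2 h room-temperature reaction. Monomethylated product was quantified by antibody-based AlphaScreen chemiluminescence.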
JMJD2A Tudor inh = JMJD2A Tudor domain (human) inhibition; AID 504339; AlphaScreen JMJD2A-Tudor / H3K4me3 peptide binding; Potency, µM (titrated, usually from 114 µM), usual class: inhibitors; O75164; hit rate 4.4% among 390,000; note: nearly all actives have a fitted effect of over 50% in size
Six1-Eya2 inh = Six1/Eya2 interaction inhibition; Q15475+O00167; AlphaScreen GST-Six1/His-Eya2 binding, biochemical; stronger effect = lower value; activity change, % (test concentration not listed); hit rate 0.56% among 360,000; AID 651725; in the data active = activity change below about -65%; inconclusive = mostly about -30% to -63%
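Six1/Eya2 binding was read as AlphaScreen signal after compounds were pinned into GST-Six1 plus His-tagged Eya2 (5X stock 250/500 nM) in pH 8.0 Tris/NaCl/TCEP buffer, beads added, then incubated 1 h, 37 C, dark.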
HP1b binding inh = blocks HP1-beta chromodomain binding to methylated histone tails; P83916; hit rate 0.56% among 390,000; AlphaScreen HP1-beta / biotin-H3K9me3 peptide binding; Potency, µM (series often up to 114 µM), hits mostly inhibitors; note: nearly all actives have a fitted effect of over 70% in size
Target sequence (P83916 whole entry, looked up): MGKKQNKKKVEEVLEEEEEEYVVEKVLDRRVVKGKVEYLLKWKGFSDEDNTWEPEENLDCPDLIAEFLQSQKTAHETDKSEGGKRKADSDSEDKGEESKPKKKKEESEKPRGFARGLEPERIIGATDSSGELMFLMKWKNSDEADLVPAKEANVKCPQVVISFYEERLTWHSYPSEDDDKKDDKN
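Compound inhibition of the preformed complex between 50 nM HP1-beta and 50 nM biotinylated H3K9me3 peptide was read by AlphaScreen. Buffer was PBS pH 7.4 with 0.01% Tween-20. Incubations ran 30 min at room temperature, with 10 ug/mL donor/acceptor beads.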
A number is an active result; – = inactive; ? = inconclusive; · = not tested or not shown; [ ] = dose if it differs, or a comment. Compounds with a hit are over-represented: about 10% of the library has one in this group of screens. Unless noted, calls come from the whole dose curve; as a rule, active = well fitted inhibition curve with a large enough effect; inconclusive = small, poorly fitted or top-dose-only effect; inactive = no such curve, though single readings can be large or run the other way.

SMILES	CtBP-E1A inh	BAZ2B block	G9a inh	JMJD2A Tudor inh	Six1-Eya2 inh	HP1b binding inh
O=S(=O)(Nc1ccc2nc(-c3ccc(F)cc3)oc2c1)c1ccccc1	·	–	–	–	·	–
c1ccc(-n2c(Sc3cnccn3)nnc2-c2cccs2)cc1	–	–	–[12.7 µM]	–	–	–
COc1ccc(C(=O)CN2C(=O)c3ccccc3S2(=O)=O)cc1	–	–	–	–	–	–
CCc1ccc(NC(=O)c2cccc(C(=O)Nc3ccc(CC)cc3)n2)cc1	–	–	·	–	–	–
Cc1cc2cc(CNC(=O)c3ccc(S(=O)(=O)N4CCCCC4)cc3)ccc2n1C	–	–	50µM	–	–	–
CC1(NC(=O)CCc2nc3sc4c(c3c(=O)[nH]2)CCCC4)CCS(=O)(=O)C1 (centres undefined)	–	79.4µM	50.1µM	?	–	–
O=C1NN(c2ccc(Cl)cc2)C(=O)/C1=C\c1ccc(-c2cccc(C(=O)O)c2)o1	–	56µM	16µM	35µM	–	45µM
CCCCNc1nnc(SCC(=O)c2c[nH]c3ccccc23)s1	–	–	28µM	–	–	–
O=C(NCc1cccs1)c1nc(-c2cccs2)no1	·	–	–	–	–	–
CCOc1ccc(N2C(=O)CC(NC3CCN(C(=O)c4cccc(Cl)c4)CC3)C2=O)cc1 (centres undefined)	–	–	?	–	–	–
COc1cc(OC)c2ccc(=O)oc2c1C(CC(=O)N1CCCC1)c1ccc(N(C)C)cc1 (centres undefined)	–	–	?	?	–	–
O=C1CCc2cc(S(=O)(=O)NC(Cc3ccccc3)C(=O)N3CCN(c4ccccn4)CC3)ccc2N1 (centres undefined)	·	?	–	–	–	–
CCCCN(CCCC)CCCOC(=O)c1ccc(N)cc1	–	–	–	–	–	–
Cc1nnc(NN)n(N)c1=O	–	–	·	32µM	–	22µM
O=C1OC(c2ccccc2)=C/C1=C/c1cccs1	–	10µM	13µM	?	?	–
CN(C)CCOC(=O)c1ccc2[nH]c3c(c2c1)CSCC3	–	–	28µM	–	–	?
Cc1onc(-c2ccccc2Cl)c1C(=O)Nc1nnc(C2CCCCC2)s1	·	·	·	–	·	–
Cc1c(NC(=O)COc2c(F)c(F)c(F)c(F)c2F)c(=O)n(-c2ccccc2)n1C	–	–	–	–	–	–
COc1ccc(C(=S)N2CCOCC2)cc1OC(=O)c1ccc(C)cc1	–	?	44.7µM	?	–	–
Cc1ccc(NC(=O)c2ccc(-c3cc(Cl)ccc3Cl)o2)c(C)c1	–	·	·	·	–	·
COc1ccc(OC)c(S(=O)(=O)Nc2ccccc2C(=O)O)c1	–	–	?	–	–	–
CSCCC(NC(=O)c1ccc(Cl)cc1Cl)C(=O)OC1CCCCC1=O (centres undefined)	–	–	–	–	–	–
COc1ccccc1OCC(=O)NCCCn1ccnc1	·	79µM	–	–	–	–
CNC(=S)NNC(=O)c1sccc1OCc1ccc(Cl)cc1Cl	–	–	–	–	–	–
C/C=C/C=N/Nc1nc(C)cc(=O)[nH]1	–	50µM	3.5µM	1.6µM	–	–
SMILES	CtBP-E1A inh	BAZ2B block	G9a inh	JMJD2A Tudor inh	Six1-Eya2 inh	HP1b binding inh
CC(C)NC(=O)C1(C)CCCN1C(=O)c1cc(C#N)cs1 (centres undefined)	–	·	·	·	–	·
CC(C)(C)OC(=O)N1CCC(c2c(C(=O)NCc3cccc(Cl)c3)cnn2-c2ccc(F)cc2)CC1	·	–	–	–	·	–
C/C(=N\NC(=O)c1ccc(Br)cc1)C1C(=O)c2ccccc2C1=O	–	?	–	?	–	–
CC(=O)c1ccc(NC(=O)/C(=C\c2ccco2)NC(=O)c2ccco2)cc1	–	–	50µM	–	–	–
CCC(=O)Nc1nc(=S)ss1	–	?	8.91µM	–	–	?
COc1ccc(C(=O)c2nccc3ccccc23)cc1	–	–	–	–	–	–
CC(OC(=O)c1ccc2c(c1)OCCO2)C(=O)NC1CCCCC1C (centres undefined)	–	–	–	–	–	–
COCCN(C(=O)CSc1nnc(Nc2ccccc2F)s1)c1c(N)n(Cc2ccccc2)c(=O)[nH]c1=O	–	–	14µM	–	–	–
